What follows are sequences tested against HOXC10 (Homo sapiens, UniProt Q9NYD6 254-340, K271E) (assay: PBM; 200 nM protein, PBS). Conditions: dsDNA, one strand shown.
Chain of HOXC10 (Q9NYD6 254-340 K271E): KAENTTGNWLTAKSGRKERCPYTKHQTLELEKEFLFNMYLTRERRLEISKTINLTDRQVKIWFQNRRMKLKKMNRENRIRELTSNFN
In the case of AACATAAA, the binding signal is reported as 11.3 upbm affinity estimate (log intensity, higher = more binding, comparable within an allelic series).
In the case of ACATAAAT, the binding signal is reported as 11.3 upbm affinity estimate (log intensity, higher = more binding, comparable within an allelic series).
For CATAAATG, the binding signal was 11.2 upbm affinity estimate (log intensity, higher = more binding, comparable within an allelic series).
CACATAAA was tested, and the binding signal was 11.3 upbm affinity estimate (log intensity, higher = more binding, comparable within an allelic series).
With GTAGTAAA the binding signal was 11.1 upbm affinity estimate (log intensity, higher = more binding, comparable within an allelic series).

These sequences were tested against MSX2 (Homo sapiens, UniProt P35548 130-214) (assay: PBM; 200 nM protein, PBS). Conditions: dsDNA, one strand shown.
Chain of MSX2 (Homo sapiens, UniProt P35548 130-214) (P35548 130-214): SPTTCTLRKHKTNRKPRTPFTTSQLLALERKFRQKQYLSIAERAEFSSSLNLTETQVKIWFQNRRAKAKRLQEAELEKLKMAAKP
ATTTTTGG was tested, and the binding signal was 10.7 upbm affinity estimate (log intensity, higher = more binding, comparable within an allelic series).
ATTTGTCC was tested, and the binding signal was 11.1 upbm affinity estimate (log intensity, higher = more binding, comparable within an allelic series).
With AACAAGAG the binding signal was 10.3 upbm affinity estimate (log intensity, higher = more binding, comparable within an allelic series).
With AAAATCGT the binding signal was 11 upbm affinity estimate (log intensity, higher = more binding, comparable within an allelic series).
For AAGCAAAT, the binding signal was 11.3 upbm affinity estimate (log intensity, higher = more binding, comparable within an allelic series).
With CAAATTCA the binding signal was 10.9 upbm affinity estimate (log intensity, higher = more binding, comparable within an allelic series).
In the case of AAACGATG, the binding signal is reported as 10.6 upbm affinity estimate (log intensity, higher = more binding, comparable within an allelic series).
ATCATCGG was tested, and the binding signal was 10.9 upbm affinity estimate (log intensity, higher = more binding, comparable within an allelic series).
In the case of AATCAGGC, the binding signal is reported as 11.4 upbm affinity estimate (log intensity, higher = more binding, comparable within an allelic series).
With AAGAATCA the binding signal was 10.8 upbm affinity estimate (log intensity, higher = more binding, comparable within an allelic series).
For CAATCCGA, the binding signal was 10.8 upbm affinity estimate (log intensity, higher = more binding, comparable within an allelic series).
For ACCGATAA, the binding signal was 11.2 upbm affinity estimate (log intensity, higher = more binding, comparable within an allelic series).
In the case of ATCAAAAT, the binding signal is reported as 11.2 upbm affinity estimate (log intensity, higher = more binding, comparable within an allelic series).
In the case of TCAACTAA, the binding signal is reported as 11.2 upbm affinity estimate (log intensity, higher = more binding, comparable within an allelic series).
With GTCATCTA the binding signal was 10.5 upbm affinity estimate (log intensity, higher = more binding, comparable within an allelic series).
In the case of ATTACTTC, the binding signal is reported as 11.6 upbm affinity estimate (log intensity, higher = more binding, comparable within an allelic series).
CAAATAAG was tested, and the binding signal was 11.1 upbm affinity estimate (log intensity, higher = more binding, comparable within an allelic series).
For ACCTCAAT, the binding signal was 11 upbm affinity estimate (log intensity, higher = more binding, comparable within an allelic series).
For ACATGTTA, the binding signal was 10.7 upbm affinity estimate (log intensity, higher = more binding, comparable within an allelic series).
AAACGATC was tested, and the binding signal was 10.9 upbm affinity estimate (log intensity, higher = more binding, comparable within an allelic series).
In the case of GAATAAAA, the binding signal is reported as 11 upbm affinity estimate (log intensity, higher = more binding, comparable within an allelic series).
With ATTTCTAA the binding signal was 11.2 upbm affinity estimate (log intensity, higher = more binding, comparable within an allelic series).
For AATCGCAT, the binding signal was 10.9 upbm affinity estimate (log intensity, higher = more binding, comparable within an allelic series).
With ATCAATCC the binding signal was 11.1 upbm affinity estimate (log intensity, higher = more binding, comparable within an allelic series).
AGTCCTAA was tested, and the binding signal was 11.4 upbm affinity estimate (log intensity, higher = more binding, comparable within an allelic series).
With ACAGATTG the binding signal was 10.8 upbm affinity estimate (log intensity, higher = more binding, comparable within an allelic series).
With ATAAATAC the binding signal was 11.3 upbm affinity estimate (log intensity, higher = more binding, comparable within an allelic series).
CTCAATCC was tested, and the binding signal was 10.8 upbm affinity estimate (log intensity, higher = more binding, comparable within an allelic series).
For GCGATATA, the binding signal was 10.6 upbm affinity estimate (log intensity, higher = more binding, comparable within an allelic series).
For GGAAATAA, the binding signal was 11.7 upbm affinity estimate (log intensity, higher = more binding, comparable within an allelic series).
For GACCATTA, the binding signal was 11.8 upbm affinity estimate (log intensity, higher = more binding, comparable within an allelic series).
In the case of ATTGCCAC, the binding signal is reported as 11 upbm affinity estimate (log intensity, higher = more binding, comparable within an allelic series).

These sequences were tested against MSX2 (Homo sapiens, UniProt P35548 130-214, F161Y) (assay: PBM; 200 nM protein, PBS). Conditions: dsDNA, one strand shown.
Chain of MSX2 (Homo sapiens, UniProt P35548 130-214, F161Y) (P35548 130-214 F161Y): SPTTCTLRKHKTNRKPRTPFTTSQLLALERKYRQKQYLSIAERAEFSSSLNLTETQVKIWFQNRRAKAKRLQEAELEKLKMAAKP
With ATTTTTGG the binding signal was 10.6 upbm affinity estimate (log intensity, higher = more binding, comparable within an allelic series).
In the case of ATTTGTCC, the binding signal is reported as 11 upbm affinity estimate (log intensity, higher = more binding, comparable within an allelic series).
With AAAATCGT the binding signal was 10.9 upbm affinity estimate (log intensity, higher = more binding, comparable within an allelic series).
For AAGCAAAT, the binding signal was 11.1 upbm affinity estimate (log intensity, higher = more binding, comparable within an allelic series).
For CAAATTCA, the binding signal was 10.7 upbm affinity estimate (log intensity, higher = more binding, comparable within an allelic series).
ATCATCGG was tested, and the binding signal was 10.8 upbm affinity estimate (log intensity, higher = more binding, comparable within an allelic series).
AATCAGGC was tested, and the binding signal was 11.2 upbm affinity estimate (log intensity, higher = more binding, comparable within an allelic series).
AAGAATCA was tested, and the binding signal was 10.6 upbm affinity estimate (log intensity, higher = more binding, comparable within an allelic series).
For CAATCCGA, the binding signal was 10.8 upbm affinity estimate (log intensity, higher = more binding, comparable within an allelic series).
For ACCGATAA, the binding signal was 11.1 upbm affinity estimate (log intensity, higher = more binding, comparable within an allelic series).
ATCAAAAT was tested, and the binding signal was 11.1 upbm affinity estimate (log intensity, higher = more binding, comparable within an allelic series).
With TCAACTAA the binding signal was 11 upbm affinity estimate (log intensity, higher = more binding, comparable within an allelic series).
For GTCATCTA, the binding signal was 10.4 upbm affinity estimate (log intensity, higher = more binding, comparable within an allelic series).
For ATTACTTC, the binding signal was 11.5 upbm affinity estimate (log intensity, higher = more binding, comparable within an allelic series).
CAAATAAG was tested, and the binding signal was 10.9 upbm affinity estimate (log intensity, higher = more binding, comparable within an allelic series).
ACCTCAAT was tested, and the binding signal was 10.9 upbm affinity estimate (log intensity, higher = more binding, comparable within an allelic series).
AAACGATC was tested, and the binding signal was 10.8 upbm affinity estimate (log intensity, higher = more binding, comparable within an allelic series).
For GAATAAAA, the binding signal was 10.9 upbm affinity estimate (log intensity, higher = more binding, comparable within an allelic series).
For ATTTCTAA, the binding signal was 11 upbm affinity estimate (log intensity, higher = more binding, comparable within an allelic series).
In the case of AATCGCAT, the binding signal is reported as 10.8 upbm affinity estimate (log intensity, higher = more binding, comparable within an allelic series).
In the case of ATCAATCC, the binding signal is reported as 11.1 upbm affinity estimate (log intensity, higher = more binding, comparable within an allelic series).
For AGTCCTAA, the binding signal was 11.2 upbm affinity estimate (log intensity, higher = more binding, comparable within an allelic series).
For ACAGATTG, the binding signal was 10.8 upbm affinity estimate (log intensity, higher = more binding, comparable within an allelic series).
With ATAAATAC the binding signal was 11.3 upbm affinity estimate (log intensity, higher = more binding, comparable within an allelic series).
With CTCAATCC the binding signal was 10.7 upbm affinity estimate (log intensity, higher = more binding, comparable within an allelic series).
In the case of GCGATATA, the binding signal is reported as 10.5 upbm affinity estimate (log intensity, higher = more binding, comparable within an allelic series).
For GGAAATAA, the binding signal was 11.4 upbm affinity estimate (log intensity, higher = more binding, comparable within an allelic series).
In the case of GACCATTA, the binding signal is reported as 11.7 upbm affinity estimate (log intensity, higher = more binding, comparable within an allelic series).
In the case of ATTGCCAC, the binding signal is reported as 11 upbm affinity estimate (log intensity, higher = more binding, comparable within an allelic series).

Source: PMC11006913
